uPA generation: blocks generation of uPA at the cell surface; hit rate 0.31% among 330,000; AID 540303; cell surface uPA generation assay, qHTS; Potency, µM (doses to about 38.3 µM), without a hit: top-dose activity change, negative = inhibition, actives largely listed as inhibitors; active = well fitted inhibition curve with a large enough effect; inconclusive = small, poorly fitted or top-dose-only effect; inactive = no such curve, though single readings can be large or run the other way; tested in mouse RAW 264.7 cells; also: potency is read from the fitted curve at half-maximal effect; nearly all actives have a fitted effect of over 55% in size
TDP1 cell CPT: growth inhibition of DT40 Tdp1-/-;hTDP1 cells with camptothecin (screen for TDP1 inhibitors) | chicken DT40 Tdp1-/-;hTDP1 cells + 20 nM CPT, ATP luminescence, 48 h | AID 686979 | hit rate 12% among 420,000 | Potency, µM (top dose mostly 46.2 µM), for the others: top-dose activity change, negative = growth inhibition, most hits filed as inhibitors; also: potency is read from the fitted curve at half-maximal effect; nearly all actives have a fitted effect of over 55% in size
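Cell growth measured by CellTiter-Glo luminescence after a minimum 48 h, 37 C compound exposure with 20 nM CPT in Tdp1-knockout DT40 cells stably expressing hTDP1, seeded 400/well; qHTS titration format.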
DT40 TDP1 no CPT: qHTS for Inhibitors of human tyrosyl-DNA phosphodiesterase 1 (TDP1): qHTS in cells in absence of CPT | DT40 Tdp1-/- hTDP1 cells, no CPT, ATP luminescence, 48 h | Potency, µM (series often up to 46.2 µM), for inactives: at the top dose activity change, negative = growth inhibition, actives largely listed as inhibitors | hit rate 15% among 420,000 | AID 686978, 2013; also: potency is read from the fitted curve at half-maximal effect; nearly all actives have a fitted effect of over 55% in size
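Growth of hTDP1-complemented DT40 Tdp1-knockout cells is measured by ATP luminescence after at least 48 hr compound exposure at 37 °C, with DMSO substituting for the 20 nM CPT used in the parallel screen.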
HT1080NT lethal: kills 2HG-producing HT-1080-NT fibrosarcoma cells; AID 686970; Potency, µM (series often up to 46.1 µM), inactives show top-dose activity, negative = less viability, actives largely listed as cytotoxic; HT-1080-NT fibrosarcoma viability, CellTiter-Glo ATP luminescence, 48 h; hit rate 1.6% among 360,000;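 also: NT is the 2HG producing partner of a matched IDH1 knockdown line; potency is read from the fitted curve at half-maximal effect; 0% = DMSO-treated cells and -100% = media-only wells without cells; nearly all actives have a fitted effect of over 55% in size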
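Compounds were tested in concentration-response format on HT-1080-NT cells for 48 hours at 37 degrees C. Cell viability came from CellTiter-Glo luminescence; curves were classified by r2, response magnitude and activity.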
HT1080 IDH1KD tx: kills HT-1080 cells with IDH1 knockdown | HT-1080 IDH1 knockdown viability, ATP luminescence, 48 h | Potency, µM (doses to about 46.1 µM), without a hit: at the top dose activity, negative = toxicity, hits mostly cytotoxic | hit rate 2% among 360,000 | AID 686971;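 also: potency is read from the fitted curve at half-maximal effect; 0% = DMSO wells and -100% = cell-free medium wells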
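HT-1080-IDH1KD cells (IDH1 knocked down), 750/well in RPMI with 5% FBS, treated with compound 48 h at 37 degrees C. Viability by CellTiter-Glo luminescence, normalised to DMSO and no-cell wells; concentration-response curves classed.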
IL1B secr inh: inhibitors of inflammasome signaling (IL-1 beta secretion). activity change, % at 57.5 µM. THP-1 LPS/ATP IL-1B secretion, AlphaLISA, 16 h; stronger effect = lower value. AID 743279. hit rate 4.7% among 360,000; in the data active = activity change below about -50%; inconclusive = mostly about -30% to -49%
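Secreted IL-1B measured by AlphaLISA bead assay after 16 h compound exposure of THP-1 cells; compounds (final up to 57.5 uM) added 1 h before LPS (250 ng/mL) and ATP (1.25 mM) stimulation; lower signal means less secretion.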
* hit, by the source's call; ? = inconclusive; · = no result shown. Most compounds without a hit are left out; they make up all but 19% or so of the library. Unless noted, calls follow the shape of the dose curve; as a rule, active = well fitted curve in the direction sought with a large enough effect; inconclusive = small, poorly fitted or top-dose-only effect, or another doubt; inactive = no such curve, though single readings can be large; an effect the other way counts as inactive or inconclusive. Unless noted, % is scaled to controls: 0 for no effect and ±100 for the full control effect.

SMILES | uPA generation | TDP1 cell CPT | DT40 TDP1 no CPT | HT1080NT lethal | HT1080 IDH1KD tx | IL1B secr inh
Cc1nc(Nc2ccc(Cl)cc2)cc(-c2ccccc2)n1 | · | 23µM* | -103% | · | · | ·
COc1cccc(NC(=O)CSCc2cc(=O)c3ccc(C)c(C)c3[nH]2)c1 | · | -2% | -18% | · | · | ·
Cc1cccnc1C(NC(=O)C1CCN(CCCc2ccccc2)CC1)c1ccc(F)cc1 (stereo not drawn) | · | ? | 23µM* | -5% | -2% | 10
CC1CCN(C(=O)CSc2nc3ccccc3nc2Cc2ccccc2)CC1 | · | 15µM* | 10µM* | · | · | ·
Cc1nc(N2CCN(S(=O)(=O)c3cccs3)CC2)c2c(-c3ccccc3)c(C)sc2n1 | · | ? | 13µM* | -8% | -21% | 27
O=[N+]([O-])c1ccc(N=Nc2ccc(O)cc2O)cc1 | 7% | ? | -6% | 18µM* | 5.8µM* | -92*
Cc1cccc(C)c1Nc1c(-c2cccs2)nc2ncccn12 | · | 21µM* | ? | · | · | ·
COc1ccc(C(C)NS(=O)(=O)Cc2ccccc2)cc1 (stereo not drawn) | -2% | 8% | -1% | 8% | 12% | -2
CCc1nc2c(OCc3ccc(F)c(F)c3)cccn2c1N(C)C(=O)c1ccncc1 | · | -10% | -27% | -3% | 11% | -8
COc1cc2ccccc2cc1C(=O)N/N=C/c1cccs1 | · | 2.3µM* | 1.8µM* | ? | 4.1µM* | 33
O=[N+]([O-])c1nccn1CC(O)CO (stereo not drawn) | · | -14% | 0% | 4% | 2% | 16
O=C(COc1ccccc1Cl)NC(=S)Nc1ccccc1N1CCCC1 | -3% | -24% | 0% | 0% | -6% | 0
O=C(Nc1ccccc1C(=O)Nc1ccccc1C(=O)O)c1ccccc1 | -19% | ? | 12µM* | ? | ? | 39
O=C(Nc1nc2cc3c(cc2s1)OCCO3)c1ccco1 | -14% | 12µM* | 16µM* | ? | ? | ?
CC(C)COC(=O)Cn1nnc2sc(-c3ccccc3)cc2c1=O | · | -23% | -23% | · | · | ·
C=CCOc1ccc(C2NC(=O)c3ccccc3O2)cc1OC (stereo not drawn) | · | -14% | -20% | -3% | -3% | 10
COC(=O)c1csc(S(=O)(=O)N2CCOCC2)c1OC | 2% | 6% | 17% | 16% | 15% | 3
Cc1cc(=O)n2nc(N3CCC(C(=O)NCCc4ccc(Cl)cc4)CC3)sc2n1 | -5% | -22% | -13% | ? | -14% | -26
Cc1ccc(C(C)C)c(OCc2ccc(-c3nnco3)cc2)c1 | 13% | 16µM* | 21µM* | ? | ? | -25
Cc1c(-c2nc(N)nc(Nc3ccccc3F)n2)oc2ccccc12 | -7% | ? | 18µM* | -2% | -2% | -18
CCn1c(=N)c(C(=O)NC2CCCCC2)cc2c(=O)n3cc(C)ccc3nc21 | · | 6% | 4% | · | · | ·
CCOc1cc(CNc2ccc(O)cc2)cc(Br)c1OCc1ccccc1 | · | 23µM* | 16µM* | · | · | ·
C/C(Cl)=C/Cn1c(NCCN(C)C)nc2c1c(=O)n(C)c(=O)n2C | 9% | -1% | -4% | 0% | -1% | -28
Cn1nc(-c2ccccc2F)c2cc(C(=O)N3CCN(C(=O)c4ccco4)CC3)sc21 | -3% | 29µM* | ? | -15% | -17% | 0

Bioassay records deposited in PubChem BioAssay by National Center for Advancing Translational Sciences (NCATS).
